PubChem BioAssay (Tox21)
Records with an inconclusive call do not appear. Where a call stands in place of a potency, no number is given. Calls of active or inactive are those of the source. Calls follow the shape of the dose curve; as a rule, active = well fitted cell-killing curve with a large enough effect in the repeat runs; inconclusive = weak or mixed curves; inactive = no such curve, though single readings can be large or run the other way.

Assay: qHTS assay to identify small molecule antagonists of the peroxisome proliferator-activated receptor delta (PPARd) signaling pathway - cell viability counter screen (AID 743213); also: nearly all actives have a fitted effect of over 50% in size
Settings: PPARd-bla HEK293H viability, CellTiter-Glo luminescence, 17 h; series mostly up to 62 µM
Text: U.S. Tox21 Program National Center for Advancing Translational Sciences [NCATS] NIH Chemical Genomics Center [NCGC] U.S. Environmental Protection Agency [EPA] National Institutes of Environmental Health Sciences [NIEHS] National Toxicology Program [NTP] U.S. Food and Drug Administration [FDA] Tox21 Assay Overview: The peroxisome proliferator-activated receptors (PPARs) are lipid-activated transcription factors of the nuclear receptor superfamily with three distinct subtypes namely PPAR alpha, PPAR delta (PPARd) and PPAR gamma. All these subtypes heterodimerizes with Retinoid X receptor (RXR) and have different physiological functions. […] To identify the compounds that inhibit PPAR-delta signaling, GeneBLAzer PPAR delta UAS-bla HEK293H cell line (Invitrogen, Carlsbad, CA, USA) containing a beta-lactamase reporter gene under the control of an Upstream Activator Sequence (UAS) was used to screen the Tox21 compound library. The cytotoxicity of the Tox21 compound library against the PPARd-bla cell line was tested in parallel by measuring the cell viability using CellTiter-Glo assay (Promega, Madison, WI) in the same wells.
Tox21 Assay Protocol Summary: PPARd-bla cells were dispensed at 3000 cells/5uL/well in 1536-well black wall/clear bottom plates using a Multidrop Combi (Thermo Fisher Scientific, Waltham, MA) dispenser. After the assay plates were incubated at 37 C and 5% CO2 for 5 h, 23 nL of compounds dissolved in DMSO, positive controls or DMSO only was transferred to the assay plate by a Pintool station (Kalypsys, San Diego, CA), followed by addition of 1ul L165041 (300 nM, final concentration in the wells). The assay plates were incubated at 37 C for 17 h, and then 1 uL of LiveBLAzerTM B/G FRET substrate was added using a Bioraptr Flying Reagent Dispenser (FRD) workstation (Beckman Coulter, Indianapolis, IN, USA). The assay plates were incubated at room temperature for 2 h and fluorescence intensity was measured by an Envision plate reader (PerkinElmer, Shelton, CT). For cell viability readout that measures cytotoxicity, 3 ul/well of CellTiter-Glo reagent was added into the assay plates using a Bioraptr FRD. After 30 min incubation at room temperature, the luminescence intensity in the plates was measured using a ViewLux plate reader (PerkinElmer).

**Q.** With `CN(C)CCCNCCCN` as the compound, how does the Potency read?
**A.** inactive

**Q.** With `CC(=O)N(CC(=O)N(C)C)c1ccccc1` as the compound, how does the Potency read?
**A.** inactive

**Q.** With `Cc1cc(CC(=O)O)c(C)n1-c1ccc(Cl)cc1` as the compound, how does the Potency read?
**A.** inactive

**Q.** With `CCC(C)N(C)C(=O)c1cc2ccccc2c(-c2ccccc2Cl)n1` (stereo not given) as the compound, how does the Potency read?
**A.** inactive

**Q.** Which Potency does the source give for `Cc1cccc(C(C)(C)C)c1O` here?
**A.** inactive

**Q.** With `CCOC(=S)SSC(=S)OCC` as the compound, how does the Potency read?
**A.** inactive

**Q.** Which Potency does the source give for `COc1ccccc1OC(=O)Oc1ccccc1OC` here?
**A.** inactive

**Q.** Which Potency does the source give for `Cc1occc1S` here?
**A.** inactive

**Q.** For `C=CC(=O)OCCOC(=O)CCC(=O)O`, which Potency is on record?
**A.** inactive

**Q.** With `CC(=O)OC/C=C/c1ccccc1` as the compound, how does the Potency read?
**A.** inactive

**Q.** For `O=C(O)c1cccc(N(Cc2cccnc2)c2ccc(OC(F)F)c(OC(F)F)c2)c1`, which Potency is on record?
**A.** inactive

**Q.** With `Cc1ccc(C(C)c2ccc(C)c(C)c2)cc1C` as the compound, how does the Potency read?
**A.** inactive

**Q.** For `CC(=O)/C(C)=C/C1C(C)=CCCC1(C)C` (stereo not given), which Potency is on record?
**A.** inactive

**Q.** With `N=C(N=C(N)N)N1CCOCC1` as the compound, how does the Potency read?
**A.** inactive

**Q.** For `CCCCC(CC)COCCCN` (stereo not given), which Potency is on record?
**A.** inactive

**Q.** Which Potency does the source give for `NC(=S)N/N=C/c1cccnc1` here?
**A.** inactive

**Q.** Which Potency does the source give for `Cc1ccccn1` here?
**A.** inactive

**Q.** For `CCCCCOC(=O)c1ccc(O)cc1`, which Potency is on record?
**A.** inactive

**Q.** For `C[Si](C)O[Si](C)(C)O[Si](C)(C)O[Si](C)C`, which Potency is on record?
**A.** inactive

**Q.** For `CN1CCC[C@@H]1c1cccnc1`, which Potency is on record?
**A.** inactive

**Q.** Which Potency does the source give for `Nc1nc(CC(=O)O)cs1` here?
**A.** inactive

**Q.** For `CC(C)(C)C(=O)OCOP(=O)(COCCn1cnc2c(N)ncnc21)OCOC(=O)C(C)(C)C`, which Potency is on record?
**A.** inactive

**Q.** For `COc1cc(C(C)(C)C)c(O)c(C(C)(C)C)c1`, which Potency is on record?
**A.** inactive

**Q.** Which Potency does the source give for `CC1CCc2cc(F)cc3c(=O)c(C(=O)O)cn1c23` (stereo not given) here?
**A.** inactive

**Q.** For `COCCOCCOCCOCCOC`, which Potency is on record?
**A.** inactive

**Q.** Which Potency does the source give for `NCCCN(CCO)CCO` here?
**A.** inactive

**Q.** Which Potency does the source give for `CCCCCCCCCO` here?
**A.** inactive

**Q.** Which Potency does the source give for `O=c1[nH]cnc2ccccc12` here?
**A.** inactive

**Q.** With `ClC(Cl)(Cl)c1ccc(C(Cl)(Cl)Cl)cc1` as the compound, how does the Potency read?
**A.** inactive

**Q.** With `O=c1c2ccccc2nnn1CCl` as the compound, how does the Potency read?
**A.** inactive

**Q.** Which Potency does the source give for `O=C(O)C(c1ccc(Cl)cc1)c1ccc(Cl)cc1` here?
**A.** inactive

**Q.** With `CCCCCCCCCCCCCCC1CO1` (stereo not given) as the compound, how does the Potency read?
**A.** inactive

**Q.** Which Potency does the source give for `OCC1CC2CC1C1CCC(CO)C21` (stereo not given) here?
**A.** inactive

**Q.** For `CCCCC(CC)(CO)CO`, which Potency is on record?
**A.** inactive

**Q.** For `O=C(CC(=O)c1ccccc1)c1ccccc1`, which Potency is on record?
**A.** inactive

**Q.** Which Potency does the source give for `Cc1ccc(C)o1` here?
**A.** inactive

**Q.** For `NC[C@H]1O[C@H](O[C@H]2[C@H](O)[C@@H](O[C@H]3O[C@H](CO)[C@@H](O)[C@H](N)[C@H]3O)[C@H](N)C[C@@H]2N)[C@H](O)[C@@H](O)[C@@H]1O`, which viability change, negative = cytotoxic is on record?
**A.** -5.87% [at 6.26 µM] (inactive)

**Q.** With `CC(C)(C)c1ccc(OCC2CO2)cc1` (stereo not given) as the compound, how does the Potency read?
**A.** inactive

**Q.** With `N#CCc1cccc(C(F)(F)F)c1` as the compound, how does the Potency read?
**A.** inactive

**Q.** For `CCCCOC(=O)/C=C\C(=O)OCCCC`, which Potency is on record?
**A.** inactive
